Reference: PubChem BioAssay (EPA / NIEHS)
Activity calls are given as the source filed them. The calls were made as follows: active = hit-call score of the fitted dose curve at least 0.9, where 1 is the maximum; inactive = score below 0.9.

read-out: Vascular cell adhesion molecule 1 (VCAM1), VCAM1 (gene 7412); assay: BSK_LPS_VCAM1: BioMAP Diversity Plus: LPS Assay for Vascular cell adhesion molecule 1 (VCAM1) Biomarker Activity (AID 2283086); settings: primary human HUVEC with PBMC; actives raise or lower the signal
Method in brief: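 Human umbilical vein endothelial cells co-cultured with peripheral blood mononuclear cells under LPS stimulation were exposed to test chemical for 24 h. VCAM-1 levels were then measured by ELISA, with bidirectional curve fitting relative to DMSO as negative control and baseline.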

SMILES	outcome	AC50
COP(=O)(NC(C)=O)SC (stereo unspecified)	inactive	–
CCOP(=O)(SC(C)CC)N1CCSC1=O (stereo unspecified)	inactive	–
Cc1ccn2nc(S(=O)(=O)Nc3c(F)cccc3F)nc2n1	inactive	–
CN1COCN(Cc2cnc(Cl)s2)C1=N[N+](=O)[O-]	inactive	–
CC1=NNC(=O)N(/N=C/c2cccnc2)C1	inactive	–
CNC(=O)Oc1cccc2c1OC(C)(C)O2	–	20 µM (active)
S=C1NCCN1	inactive	–
CCCSP(=O)(OCC)SCCC	inactive	–
CCCCOC(=O)[C@@H](C)Oc1ccc(Oc2ccc(C#N)cc2F)cc1	inactive	–
CCOC(=O)COc1cc(-c2nn(C)c(OC(F)F)c2Cl)c(F)cc1Cl	inactive	–
CON=C(C(=O)OC)c1ccccc1CON=C(C)c1cccc(C(F)(F)F)c1	inactive	–
FC(F)C(F)(F)OCC(Cn1cncn1)c1ccc(Cl)cc1Cl (stereo unspecified)	–	32.8 µM (active)
CCc1cccc(C)c1N(C(=O)CCl)C(C)COC (stereo unspecified)	–	14.2 µM (active)
CCC(=O)Nc1ccc(Cl)c(Cl)c1	inactive	–
CSc1nc(NC(C)C)nc(NC(C)C)n1	inactive	–
CCOP(=O)(NC(C)C)Oc1ccc(SC)c(C)c1 (stereo unspecified)	inactive	–
CCOP(=S)(OCC)Oc1ccc([N+](=O)[O-])cc1	–	20 µM (active)
CCOP(=O)(OCC)Oc1cc(C)nc(C(C)C)n1	inactive	–

SMILES	outcome	AC50
CC[C@H](C)[C@H]1O[C@]2(C=C[C@@H]1C)C[C@@H]1C[C@@H](C/C=C(\C)[C@@H](O[C@H]3C[C@H](OC)[C@@H](O[C@H]4C[C@H](OC)[C@@H](NC)[C@H](C)O4)[C@H](C)O3)[C@@H](C)/C=C/C=C3\CO[C@@H]4[C@H](O)C(C)=C[C@@H](C(=O)O1)[C@]34O)O2	–	7.42 µM (active)
COc1ccc(C(=CC(=O)N2CCOCC2)c2ccc(Cl)cc2)cc1OC	inactive	–
C[N+]1(C)CCCCC1	inactive	–
CCOP(=S)(OCC)Oc1cc(C)nc(C(C)C)n1	inactive	–
CCCCN(CC)c1c([N+](=O)[O-])cc(C(F)(F)F)cc1[N+](=O)[O-]	–	26.5 µM (active)
CC(Oc1cccc(Cl)c1)C(=O)O (stereo unspecified)	inactive	–
CCCCSP(=O)(SCCCC)SCCCC	–	31.1 µM (active)
CCCCOC(=O)c1ccccc1C(=O)O	inactive	–
O=C(O)c1cc(Oc2ccc(C(F)(F)F)cc2Cl)ccc1[N+](=O)[O-]	inactive	–
COP(=O)(OC)SCn1c(=O)oc2cc(Cl)cnc21	–	4.34 µM (active)
CNC(=O)ON=C(SC)C(=O)N(C)C	–	10.2 µM (active)
CCOP(=S)(OCC)OC(Cl)C(Cl)(Cl)Cl (stereo unspecified)	inactive	–
CSc1nnc(C(C)(C)C)c(=O)n1N	inactive	–
CCOC(=O)CC(SP(=O)(OC)OC)C(=O)OCC (stereo unspecified)	inactive	–
CC(C)=CC1C(C(=O)OCN2C(=O)C3=C(CCCC3)C2=O)C1(C)C (stereo unspecified)	–	28.5 µM (active)
C#CC(C)(C)NC(=O)c1cc(Cl)cc(Cl)c1	inactive	–
COP(=O)(OC)C(O)C(Cl)(Cl)Cl (stereo unspecified)	inactive	–

read-out: CD38, CD38 (gene 952); assay: BSK_SAg_CD38: BioMAP Diversity Plus: SAg Assay for CD38 Biomarker Activity (AID 2283087); settings: primary human HUVEC with PBMC; actives raise or lower the signal
Method in brief: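 Fluorescence ELISA of cell-surface CD38 served as the read-out, with either increase or decrease fitted against DMSO controls. Cells were a human umbilical vein endothelium plus PBMC co-culture under SEB/TSST-1 stimulation, measured 24 h after dosing.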

SMILES	outcome	AC50
COP(=O)(NC(C)=O)SC (stereo unspecified)	inactive	–
CCOP(=O)(SC(C)CC)N1CCSC1=O (stereo unspecified)	inactive	–
Cc1ccn2nc(S(=O)(=O)Nc3c(F)cccc3F)nc2n1	inactive	–
CN1COCN(Cc2cnc(Cl)s2)C1=N[N+](=O)[O-]	inactive	–
CC1=NNC(=O)N(/N=C/c2cccnc2)C1	inactive	–
CNC(=O)Oc1cccc2c1OC(C)(C)O2	–	35.1 µM (active)
S=C1NCCN1	inactive	–
CCCSP(=O)(OCC)SCCC	inactive	–
CCCCOC(=O)[C@@H](C)Oc1ccc(Oc2ccc(C#N)cc2F)cc1	inactive	–
CCOC(=O)COc1cc(-c2nn(C)c(OC(F)F)c2Cl)c(F)cc1Cl	inactive	–
CON=C(C(=O)OC)c1ccccc1CON=C(C)c1cccc(C(F)(F)F)c1	–	5.63 µM (active)
FC(F)C(F)(F)OCC(Cn1cncn1)c1ccc(Cl)cc1Cl (stereo unspecified)	–	20 µM (active)
CCc1cccc(C)c1N(C(=O)CCl)C(C)COC (stereo unspecified)	inactive	–
CCC(=O)Nc1ccc(Cl)c(Cl)c1	inactive	–
CSc1nc(NC(C)C)nc(NC(C)C)n1	inactive	–
CCOP(=O)(NC(C)C)Oc1ccc(SC)c(C)c1 (stereo unspecified)	inactive	–
CCOP(=S)(OCC)Oc1ccc([N+](=O)[O-])cc1	–	20 µM (active)
CCOP(=O)(OCC)Oc1cc(C)nc(C(C)C)n1	inactive	–

SMILES	outcome	AC50
CC[C@H](C)[C@H]1O[C@]2(C=C[C@@H]1C)C[C@@H]1C[C@@H](C/C=C(\C)[C@@H](O[C@H]3C[C@H](OC)[C@@H](O[C@H]4C[C@H](OC)[C@@H](NC)[C@H](C)O4)[C@H](C)O3)[C@@H](C)/C=C/C=C3\CO[C@@H]4[C@H](O)C(C)=C[C@@H](C(=O)O1)[C@]34O)O2	–	3.25 µM (active)
COc1ccc(C(=CC(=O)N2CCOCC2)c2ccc(Cl)cc2)cc1OC	–	17.4 µM (active)
C[N+]1(C)CCCCC1	inactive	–
CCOP(=S)(OCC)Oc1cc(C)nc(C(C)C)n1	inactive	–
CCCCN(CC)c1c([N+](=O)[O-])cc(C(F)(F)F)cc1[N+](=O)[O-]	–	27.9 µM (active)
CC(Oc1cccc(Cl)c1)C(=O)O (stereo unspecified)	inactive	–
CCCCSP(=O)(SCCCC)SCCCC	–	20 µM (active)
CCCCOC(=O)c1ccccc1C(=O)O	inactive	–
O=C(O)c1cc(Oc2ccc(C(F)(F)F)cc2Cl)ccc1[N+](=O)[O-]	inactive	–
COP(=O)(OC)SCn1c(=O)oc2cc(Cl)cnc21	–	21.4 µM (active)
CNC(=O)ON=C(SC)C(=O)N(C)C	inactive	–
CCOP(=S)(OCC)OC(Cl)C(Cl)(Cl)Cl (stereo unspecified)	–	30.8 µM (active)
CCCOc1nn(C(=O)NS(=O)(=O)c2ccccc2C(=O)OC)c(=O)n1C	inactive	–
CSc1nnc(C(C)(C)C)c(=O)n1N	inactive	–
CCOC(=O)CC(SP(=O)(OC)OC)C(=O)OCC (stereo unspecified)	inactive	–
CC(C)=CC1C(C(=O)OCN2C(=O)C3=C(CCCC3)C2=O)C1(C)C (stereo unspecified)	–	32.2 µM (active)
C#CC(C)(C)NC(=O)c1cc(Cl)cc(Cl)c1	inactive	–
COP(=O)(OC)C(O)C(Cl)(Cl)Cl (stereo unspecified)	inactive	–
